In PubChem BioAssay (NCI):
“And” between values parts separate entries of the source, which are not always exact repeats. Identical values can stand only once. About 83,000 compounds went through this panel and 20% of them were active in at least one assay; those are over-represented in the sample as a whole.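 Plates (96-well) were seeded with cells, treated with compound at one concentration, and incubated for 48 hours before percent growth was determined.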 A number with no mark means an inactive call. The source made the active and inactive calls. The calls were made as follows: active = growth percent below 10; inactive = the rest.

Tests used:
Experiment in all cases: NCI-60 one-dose screen, 48 h (100 = growth as untreated, 0 = no growth, -100 = all killed)
Settings in all cases: 10 µM unless noted
SK-MEL-2 melanoma = system: SK-MEL-2 melanoma
EKVX NSCLC = system: EKVX NSCLC
SN12C renal = system: SN12C renal
UO-31 renal = system: UO-31 renal
TK-10 renal = system: TK-10 renal
ACHN renal = system: ACHN renal
CAKI-1 renal = system: CAKI-1 renal
A498 renal = system: A498 renal
MOLT-4 leukemia = system: MOLT-4 leukemia
SR leukemia = system: SR leukemia
RPMI-8226 leukemia = system: RPMI-8226 leukemia
OVCAR-8 ovarian = system: OVCAR-8 ovarian
OVCAR-5 ovarian = system: OVCAR-5 ovarian
OVCAR-4 ovarian = system: OVCAR-4 ovarian
IGROV1 ovarian = system: IGROV1 ovarian
OVCAR-3 ovarian = system: OVCAR-3 ovarian
HS 578T breast = system: HS 578T breast
NCI/ADR-RES ovarian = system: NCI/ADR-RES ovarian
CCRF-CEM leukemia = system: CCRF-CEM leukemia
SK-OV-3 ovarian = system: SK-OV-3 ovarian

SMILES	growth (SK-MEL-2 melanoma)	growth (EKVX NSCLC)	growth (SN12C renal)	growth (UO-31 renal)	growth (TK-10 renal)	growth (ACHN renal)	growth (CAKI-1 renal)	growth (A498 renal)	growth (MOLT-4 leukemia)	growth (SR leukemia)	growth (RPMI-8226 leukemia)	growth (OVCAR-8 ovarian)	growth (OVCAR-5 ovarian)	growth (OVCAR-4 ovarian)	growth (IGROV1 ovarian)	growth (OVCAR-3 ovarian)	growth (HS 578T breast)	growth (NCI/ADR-RES ovarian)	growth (CCRF-CEM leukemia)	growth (SK-OV-3 ovarian)
CN(C)CC(CN(C)C)C(O)c1ccccc1 (stereo unspecified)	94.4%	96.1%	103%	96.1%	89.5%	105%	98.2%	109%	106%	111%	108%	104%	106%	102%	106%	115%	108%	100%		
CC(C)=NOC(C)C(=O)O (stereo unspecified)	107%	95.9%	94.1%	97.5%	104%	102%		89.2%	105%	92%	111%	90.2%	101%	108%	135%	114%	108%	99.6%	103%	115%
CC(=O)c1cccc(OC(=O)c2ccccc2)c1	88.9%	110%	91.2%	103%	106%	109%	91.1%		84.7%	65.6%	100%	99%	104%	92.7%	114%	124%	105%	96%		97.6%
COc1ccc(/C=N/Nc2nc3ccccc3s2)cc1	117%	67.4%	89%	62.6%	112%	90.6%	79.9%		85.8%	87.9%	104%	105%	103%	87.5%	68.5%	86.4%	105%	98.7%	34.7%	90%
OCCSc1ccc(Cl)cc1	109% and 90.7%	100% and 89.4%	104% and 93%	95.9% and 85.7%	87.7%	99.6% and 95.1%	107% and 91.1%	107% and 88.9%	118% and 91.7%	117% and 99.7%	122% and 84.6%	111% and 103%	105% and 91.1%	104% and 99.9%	109% and 93.6%	124% and 110%	101%	108% and 102%		
c1ccc2c[n+](Cc3ccc4ccccc4n3)ccc2c1	102%	82.5%	80%	82.4%	99.9%	99.8%	102%		92.4%	98.1%	57.2%	69%	105%	67.1%	80.5%	62.1%	86.2%	102%		88.5%
CCN(CC)CCNC(=O)c1ccc(NCN2C(=O)NC(c3ccccc3)(c3ccccc3)C2=O)cc1	106% and 112%	90.6% and 95.3%	107% and 105%	86.6% and 67.1%	115% and 114%	107% and 104%	90.5% and 88.1%	81.1% and 205%	102% and 108%	99.5% and 113%	104%	99.9% and 111%	104% and 119%	105% and 104%	144% and 107%	110% and 98.8%	98.4% and 103%	107% and 111%		
CC(=O)Nc1ccc2oc(=O)ccc2c1	101%	94.6%	95.6%	91.3%	111%	113%	88.1%		98.6%	82.3%	104%	106%	102%	106%	105%	110%	109%	116%		102%
COc1ccccc1OCC(O)CO (stereo unspecified)	98.3% and 110%	102% and 83.5%	95.2% and 103%	87.6% and 96.4%	98%	102% and 110%		98% and 87.8%	144% and 121%	116% and 124%	76.7%	115% and 104%	103%	110% and 101%	123% and 114%	107% and 125%	61.7% and 107%	100% and 107%	98.5% and 97.1%	106% and 121%
O=C(NC(=O)c1ccc(F)c(Cl)c1)NC1CC1	107%	89.6%	102% and 87.9%	96.8%	94.3% and 96.1%	106% and 108%		95.8% and 96%	94.2% and 75.6%	91.4%	98% and 102%	98.8% and 103%	109% and 105%	119% and 93.4%	113% and 109%	104% and 107%	102% and 96.6%	107% and 103%	97.2% and 101%	114% and 105%
N#Cc1c(N)nc2c(c(-c3ccc(Cl)cc3)nn2-c2ccccc2)c1C#N	122% [100 µM]	83% [100 µM]	105% [100 µM]	96.6% [100 µM]	128% [100 µM]	86.9% [100 µM]	108% [100 µM]		114% [100 µM]	104% [100 µM]	108% [100 µM]	99.8% [100 µM]	123% [100 µM]	111% [100 µM]	99.2% [100 µM]	122% [100 µM]	83.9% [100 µM]	101% [100 µM]	98.9% [100 µM]	94.8% [100 µM]
O=c1[nH]c(=O)c2[nH]c(=O)[nH]c2[nH]1	137%	88.6%	99.7%	85.7%	92.1%	101%		73.9%	113%	114%	101%	102%	99.7%	109%	106%	107%	102%	106%	114%	115%
Cc1cc2ccccc2c2cc3ccccc3cc12	92.6%	82.7%	98.3%	78.8%	98.8%	92.8%	88.8%	88.5%	65.6%	40.8%	105%	98.9%	86.9%	94.5%	61.8%	100%	95.2%	98.8%		
O=[N+]([O-])c1ccc(N/N=C/C2CCCCCC2)c([N+](=O)[O-])c1	105%	84.9%	92%	61.2%	118%	70.4%	74.2%		77.3%	82.9%	90.3%	102%	99.1%	98.5%		99.8%	96.9%	104%	51.6%	102%
Nc1nc(-c2ccccn2)cc(-c2cc(-c3ccccn3)nc(N)n2)n1	112%	102%	108%	91.1%	107%	110%	96.7%	156%	106%	92%	111%	106%	109%	105%	108%	110%	127%	107%		119%
COC(=O)C(Cc1cn(C(C)=O)c2ccccc12)P(=O)(OC)OC (stereo unspecified)	102%	90.6%	97.7%	74.8%	100%	100%	102%		108%	94.6%	101%	106%	103%	87%	113%	106%	94.2%	95.3%		113%
O=C(c1ccc(Cl)cc1)C1C(c2ccccc2)C1[N+](=O)[O-] (stereo unspecified)	106%	105%	104%	74.8%	95.1%	111%	99.1%		83.7%	78%	96.3%	99%	109%	99%	103%	97.8%	96%	99.7%	103%	105%
CC(O)CCNC(c1ccccc1)C(O)c1ccccc1 (stereo unspecified)	99.4%	115%	108%	92.9%	106%	109%		103%	102%	105%	89.7%	104%	109%	107%	95.9%	132%	110%	110%	93.7%	107%
O=C(O)COc1ccccc1F	102%	111%	98.3%	103%	109%	108%		102%	95.3%	99.5%	98.4%	116%	104%	111%	105%	108%	101%	114%	92.3%	119%
C(=N\OCCc1ccccc1)/c1ccccn1	124% and 104%	115% and 106%	119% and 109%	109% and 98%	93.3% and 89.5%	110% and 107%	105% and 100%		101% and 93.1%	96.5% and 84.3%	117% and 98.3%	108% and 103%	101% and 102%	114% and 113%	111%	105% and 104%	117% and 105%	117% and 104%	106% and 94.6%	123%
COC(=O)c1cc(C(=O)OC)cc([N+](=O)[O-])c1	109%	105%	111%	83.6%	110%	106%	109%		71%	74.7%	93.8%	93.5%	106%	106%	118%	120%	103%	115%	102%	98.5%
S=c1ccc2ccccc2[nH]1	97.9% and 97.2%	107% and 103%	101%	88.2% and 80.9%	105% and 108%	101% and 109%	96.5%		93.3% and 100%	109% and 97.3%	109% and 104%	102% and 98.6%	102% and 105%	104% and 108%	104% and 106%	114% and 107%	97.7% and 103%	107% and 110%	103% and 101%	97.9% and 101%
CCc1ccc(OC(=O)CCl)cc1	99.9%	98.6%	106%	88.6%	101%	102%	101%	88.3%	102%	101%	111%	101%	107%	95.6%		104%	110%	103%		112%
Cc1ccc([N+](=O)[O-])cc1Br	95.6%	101%	98.2%	92.1%	97.1%	98.3%		88.5%	81.7%	83%	108%	91.1%	89.9%	105%	113%	107%	94.8%	108%	105%	96.4%
CC1NC(C)c2ccc3ccccc3c2O1 (stereo unspecified)	100%	123%	99.1%	69.4%	110%	98.3%		84.8%	105%	96.8%	97.3%	104%	108%	111%	115%	106%	108%	105%	97.9%	106%
CC(C)(C(=O)c1cccnc1)c1cccnc1	101% and 99.7%	102% and 124%	96.1% and 113%	77.5% and 93.4%	103% and 110%	97.3% and 111%	98.5% and 109%		96.3% and 126%	84.7%	97% and 92.1%	106% and 104%	93.5% and 94.5%	110% and 118%	107% and 103%	112% and 118%	94.8% and 110%	106% and 67.8%	91.8%	109% and 115%
CC(=O)C[n+]1ccccc1Sc1ccc(Cl)cc1	132%	103%	49.5%	60.5%	104%	113%	90.9%		18.9%	57.4%	84.7%	92.8%	148%	93.7%		100%	84.3%	111%	-9.4% (active)	
